Where “and” joins values, the source holds several entries; their conditions need not be identical. Equal entries are not always repeated. Compounds without any hit were thinned out: in the full panel of roughly 79,000, 15% have a hit. The source holds several records for some structures; these can differ, active in one and inactive in another. Calls of active or inactive are those of the source. Cut-off read from the data, not from the text of the source: active = growth inhibition above about 70%; inactive = the rest.
Assays:
[1] = NCI Yeast Anticancer Drug Screen. Data for the wt1 strain (AID 149);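 note: 0% = growth of vehicle-treated wt1 cultures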; conditions: S. cerevisiae wt1 strain (SPY 50644) growth inhibition, stronger effect = higher value
Method in brief: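 wt1 yeast, compound-treated; % growth inhibition vs vehicle control.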

[2] = NCI Yeast Anticancer Drug Screen. Data for the rad50EPP+ strain (AID 151);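 note: 0% = growth of vehicle-treated control cultures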; conditions: S. cerevisiae rad50 mutant strain, stronger effect = higher value
Method in brief: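 Growth inhibition read against vehicle controls in rad50EPP+ yeast, a strain altered in DNA damage repair, after compound exposure.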

[3] = NCI Yeast Anticancer Drug Screen. Data for the mgt1 strain (AID 153); conditions: S. cerevisiae mgt1 mutant growth inhibition, stronger effect = higher value
Method in brief: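 mgt1 yeast grown with test compound; read-out is growth inhibition versus vehicle-treated cultures.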

[4] = NCI Yeast Anticancer Drug Screen. Data for the rad50 strain (AID 155);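 note: 0% = growth of vehicle-only cultures of the same strain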; conditions: S. cerevisiae rad50 strain growth inhibition, stronger effect = higher value
Method in brief: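 Genetically altered yeast (DNA repair pathway); compound treatment; growth inhibition vs vehicle ctrl.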

[5] = NCI Yeast Anticancer Drug Screen. Data for the mec2-1 strain (AID 157); conditions: S. cerevisiae mec2-1 strain, stronger effect = higher value
Method in brief: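 Yeast mec2-1 mutant treated with compound. Readout: growth inhibition vs vehicle controls.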

[6] = NCI Yeast Anticancer Drug Screen. Data for the rad14 strain (AID 159);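 note: 0% = growth of vehicle-treated control cultures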; conditions: S. cerevisiae rad14 strain growth inhibition, stronger effect = higher value
Method in brief: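 Test compounds were applied to a repair-deficient yeast strain. Its growth was then compared with that of cultures given vehicle alone, and inhibition was expressed relative to those controls.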

[7] = NCI Yeast Anticancer Drug Screen. Data for the sgs1 mgt1 strain (AID 161);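 note: 0% = growth of cultures given vehicle only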; conditions: S. cerevisiae sgs1 mgt1 strain, stronger effect = higher value
Method in brief: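 Genetically altered yeast, compound exposure, growth inhibition relative to vehicle.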

[8] = NCI Yeast Anticancer Drug Screen. Data for the CLN2oe strain (AID 163);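 note: 0% = growth of vehicle-only control cultures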; conditions: S. cerevisiae CLN2oe strain, stronger effect = higher value
Method in brief: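 Read-out: yeast growth inhibition, expressed relative to vehicle-only controls. The strain bears an engineered cell-cycle alteration.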

[9] = NCI Yeast Anticancer Drug Screen. Data for the cln2 rad14 strain (AID 165);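 note: 0% = growth equal to vehicle treated cultures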; conditions: S. cerevisiae cln2 rad14 strain, stronger effect = higher value
Method in brief: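 cln2 rad14 yeast strain; compound exposure; growth inhibition read vs vehicle controls.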

[10] = NCI Yeast Anticancer Drug Screen. Data for the bub3 strain (AID 167); conditions: S. cerevisiae bub3 mutant strain, stronger effect = higher value
Method in brief: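 Yeast carrying a defined mutation is treated with each compound, and growth is compared with that of vehicle-exposed cells to give inhibition.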

[11] = NCI Yeast Anticancer Drug Screen. Data for the wt2 strain (AID 169);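 note: 0% = growth of vehicle-treated yeast cultures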; conditions: S. cerevisiae wt2 strain growth inhibition, stronger effect = higher value
Method in brief: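 Read-out: growth inhibition versus vehicle-treated control cultures after compound exposure of the yeast strain.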

[12] = NCI Yeast Anticancer Drug Screen. Data for the mlh1 strain (AID 171);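 note: 0% = growth of vehicle-treated control cultures of the same strain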; conditions: S. cerevisiae mlh1 strain growth inhibition, stronger effect = higher value
Method in brief: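 Read-out: growth inhibition versus vehicle controls. Strain: engineered yeast with a defined DNA repair or cell cycle defect, compound-treated.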

[13] = NCI Yeast Anticancer Drug Screen. Data for the sgs1 strain (AID 173);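 note: 0% = growth of vehicle-only control cultures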; conditions: S. cerevisiae sgs1 mutant, stronger effect = higher value
Method in brief: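 Read-out: yeast growth inhibition relative to vehicle controls, following compound exposure of a strain with a defined DNA repair/cell cycle alteration.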

[14] = NCI Yeast Anticancer Drug Screen. Data for the mlh1 rad18 strain (AID 175); conditions: S. cerevisiae mlh1 rad18 strain growth inhibition, stronger effect = higher value
Method in brief: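 Yeast w/ defined DNA-repair lesions; compound exposure; growth vs vehicle controls → % inhibition.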

[15] = NCI Yeast Anticancer Drug Screen. Data for the rad18 strain (AID 177); conditions: S. cerevisiae rad18 mutant growth inhibition, stronger effect = higher value
Method in brief: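 Readout: growth inhibition vs vehicle controls. Cells: genetically altered yeast strain, DNA repair defect.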

[16] = at 5.0 µM (retest, dose inferred, filed as 0.5)
[17] = at 50.0 µM (retest, dose inferred, filed as 5.0)

SMILES: O=C(NNc1ccccc1)C(O)C(O)C(O)C(O)C(O)CO (stereo not drawn)
- growth inhibition ([1]; at 1.2 µM): 4% (inactive)
- growth inhibition ([1]; at 3.7 µM): 12% (inactive)
- growth inhibition ([1]; at 11.0 µM): 31% (inactive)
- growth inhibition ([1]; at 33.0 µM): 52% (inactive)
- growth inhibition ([1]; at 100.0 µM): 70% (active)
- growth inhibition ([2]; at 1.2 µM): 9% (inactive)
- growth inhibition ([2]; at 3.7 µM): 29% (inactive)
- growth inhibition ([2]; at 11.0 µM): 43% (inactive)
- growth inhibition ([2]; at 33.0 µM): 64% (inactive)
- growth inhibition ([2]; at 100.0 µM): 86% (active)
- growth inhibition ([3]; at 1.2 µM): 6% (inactive)
- growth inhibition ([3]; at 3.7 µM): 12% (inactive)
- growth inhibition ([3]; at 11.0 µM): 23% (inactive)
- growth inhibition ([3]; at 33.0 µM): 50% (inactive)
- growth inhibition ([3]; at 100.0 µM): 88% (active)
- growth inhibition ([4]; at 1.2 µM): 5% (inactive)
- growth inhibition ([4]; at 3.7 µM): 7% (inactive)
- growth inhibition [4, 16]: 24% (inactive) and 10% (inactive)
- growth inhibition ([4]; at 11.0 µM): 21% (inactive)
- growth inhibition ([4]; at 33.0 µM): 40% (inactive)
- growth inhibition [4, 17]: 48% (inactive) and 56% (inactive) and 87% (active)
- growth inhibition ([4]; at 50.0 µM): 91.7% (active) and 24.9% (inactive) and 57.1% (inactive)
- growth inhibition ([4]; at 100.0 µM): 84% (active)
- growth inhibition ([5]; at 1.2 µM): -2% (inactive)
- growth inhibition ([5]; at 3.7 µM): 2% (inactive)
- growth inhibition [5, 16]: -5% (inactive) and 6% (inactive) and 1% (inactive)
- growth inhibition ([5]; at 11.0 µM): 31% (inactive)
- growth inhibition ([5]; at 33.0 µM): 52% (inactive)
- growth inhibition [5, 17]: 39% (inactive) and 48% (inactive) and 87% (active)
- growth inhibition ([5]; at 50.0 µM): 51.7% (inactive) and 26.8% (inactive) and 80.2% (active)
- growth inhibition ([5]; at 100.0 µM): 82% (active)
- growth inhibition ([6]; at 1.2 µM): 0% (inactive)
- growth inhibition ([6]; at 3.7 µM): -1% (inactive)
- growth inhibition ([6]; at 11.0 µM): 8% (inactive)
- growth inhibition ([6]; at 33.0 µM): 20% (inactive)
- growth inhibition ([6]; at 100.0 µM): 59% (inactive)
- growth inhibition [7, 16]: -10% (inactive) and 9% (inactive) and 13% (inactive)
- growth inhibition [7, 17]: 35% (inactive) and 52% (inactive) and 71% (active)
- growth inhibition ([7]; at 50.0 µM): 78.5% (active) and 54.9% (inactive) and 60.7% (inactive)
- growth inhibition ([8]; at 1.2 µM): -2% (inactive)
- growth inhibition ([8]; at 3.7 µM): 3% (inactive)
- growth inhibition ([8]; at 11.0 µM): 22% (inactive)
- growth inhibition ([8]; at 33.0 µM): 52% (inactive)
- growth inhibition ([8]; at 100.0 µM): 76% (active)
- growth inhibition [9, 16]: 4% (inactive) and 3% (inactive)
- growth inhibition [9, 17]: 54% (inactive) and 48% (inactive) and 81% (active)
- growth inhibition ([9]; at 50.0 µM): 54.4% (inactive) and 55.3% (inactive) and 78.8% (active)
- growth inhibition ([10]; at 1.2 µM): -3% (inactive)
- growth inhibition ([10]; at 3.7 µM): 0% (inactive)
- growth inhibition [10, 16]: -1% (inactive) and 10% (inactive) and 14% (inactive)
- growth inhibition ([10]; at 11.0 µM): 33% (inactive)
- growth inhibition ([10]; at 33.0 µM): 75% (active)
- growth inhibition [10, 17]: 38% (inactive) and 79% (active) and 90% (active)
- growth inhibition ([10]; at 50.0 µM): 96.8% (active) and 45.6% (inactive) and 87.4% (active)
- growth inhibition ([10]; at 100.0 µM): 92% (active)
- growth inhibition ([11]; at 1.2 µM): 2% (inactive)
- growth inhibition ([11]; at 3.7 µM): 12% (inactive)
- growth inhibition ([11]; at 11.0 µM): 28% (inactive)
- growth inhibition ([11]; at 33.0 µM): 39% (inactive)
- growth inhibition ([11]; at 100.0 µM): 80% (active)
- growth inhibition ([12]; at 1.2 µM): 4% (inactive)
- growth inhibition ([12]; at 3.7 µM): 2% (inactive)
- growth inhibition ([12]; at 11.0 µM): 22% (inactive)
- growth inhibition ([12]; at 33.0 µM): 44% (inactive)
- growth inhibition ([12]; at 100.0 µM): 91% (active)
- growth inhibition ([13]; at 1.2 µM): 2% (inactive)
- growth inhibition ([13]; at 3.7 µM): 10% (inactive)
- growth inhibition ([13]; at 11.0 µM): 37% (inactive)
- growth inhibition ([13]; at 33.0 µM): 67% (inactive)
- growth inhibition ([13]; at 100.0 µM): 94% (active)
- growth inhibition [14, 16]: 23% (inactive) and 28% (inactive) and 26% (inactive)
- growth inhibition [14, 17]: 85% (active) and 87% (active) and 93% (active)
- growth inhibition ([14]; at 50.0 µM): 86.9% (active) and 85.9% (active) and 95.2% (active)
- growth inhibition ([15]; at 1.2 µM): 5% (inactive)
- growth inhibition ([15]; at 3.7 µM): 13% (inactive)
- growth inhibition ([15]; at 11.0 µM): 39% (inactive)
- growth inhibition ([15]; at 33.0 µM): 67% (inactive)
- growth inhibition ([15]; at 100.0 µM): 92% (active)
